ELG1 repair inh: blocks ELG1-dependent DNA repair in HEK293T cells; HEK293T ELG1-luciferase reporter, luminescence, 16 h; DNA damage induced by 5-fluorouridine; Potency, µM (top dose mostly 46.1 µM), hits mostly inhibitors; hit rate 2.3% among 330,000; also: nearly all actives have a fitted effect of over 55% in size
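Step one: seed 2,000 cells per well. Step two: pin-transfer compound or DMSO alongside 5-fluorouridine. Step three: incubate 16 hr, 37 °C, 5% CO2. Step four: add ONE-Glo, wait 30 min, read luminescence.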
Nrf2 inh: Nrf2 pathway inhibition | A549 ARE-Fluc reporter, luciferase luminescence, 18-24 h | Potency, µM (titrated, usually from 46 µM), actives largely listed as inhibitors | hit rate 2.1% among 360,000 | AID 504444; also: nearly all actives have a fitted effect of over 60% in size
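Concentration-response testing used A549 ARE_Fluc cells at 5000 cells/well. Following an 18-24 h compound incubation, viability was read by fluorescence (Ex 405/Em 525) and luciferase output by luminescence.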
Nrf2 ARE act: Nrf2 pathway activation | AREc32 ARE-luciferase reporter (MCF7-derived line), luminescence, 24 h | hit rate 0.31% among 410,000 | Potency, µM (series often up to 46.1 µM), usual class: activators; also: nearly all actives have a fitted effect of over 65% in size
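Nrf2 activation is followed as ARE-luciferase induction in the AREc32 line after one day of compound treatment; luminescence is read with Steady-Glo.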
A549 viability: counter-screen for Nrf2 inhibitors: cytotoxicity in A549 cells. A549 ARE-Fluc cells, CellTiter-Fluor viability, 18-24 h. Potency, µM (series often up to 46 µM), hits mostly inhibitors. hit rate 0.16% among 390,000. AID 504648
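Cytotoxicity counterscreen: CellTiter-Fluor fluorescence was measured in A549 ARE_Fluc cells after 18-24 h of compound exposure in a concentration series. The subsequent BugLite luminescent read reports ARE-luciferase activity.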
Large screens that a line does not name were inactive. This is a sample that favours compounds with a hit; in the whole collection about 3.7% have one here. Calls follow the shape of the dose curve; as a rule, active = well fitted curve in the direction sought with a large enough effect; inconclusive = small, poorly fitted or top-dose-only effect, or another doubt; inactive = no such curve, though single readings can be large; an effect the other way counts as inactive or inconclusive.

COc1ccc(NC(=O)c2c(-c3c(Cl)cccc3Cl)noc2C)c(OC)c1	ELG1 repair inh 23µM, Nrf2 inh inconclusive
COC(=O)c1cc(=O)n(Cc2ccc(OC)c(OC)c2)c(=Nc2ccc(F)cc2)s1	ELG1 repair inh inconclusive, Nrf2 inh inconclusive, A549 viability inconclusive
Cc1nnc(NC(=O)CSc2nc(C(C)C)nc3ccccc23)s1	ELG1 repair inh inconclusive
O=C(NCC(c1cccs1)N1CCOCC1)c1ccccc1NS(=O)(=O)c1cccc([N+](=O)[O-])c1 (stereo not drawn)	ELG1 repair inh inconclusive, Nrf2 inh 21µM, A549 viability inconclusive
O=c1[nH]c(C2CCN(S(=O)(=O)c3ccccc3F)CC2)nc2c1nnn2Cc1ccc(OC(F)(F)F)cc1	ELG1 repair inh 18.3µM, Nrf2 inh inconclusive
COc1ccc(-c2nc(CSCC(=O)NC3CCCC3)c(C)o2)cc1OC	ELG1 repair inh 14.6µM
O=C1C(=O)N(C2CCN(C(=O)c3ccc(F)cc3)CC2)CCN1Cc1ccc(F)cc1	Nrf2 inh inconclusive (no result: ELG1 repair inh)
c1ccc(CNc2nc(-c3ccccn3)nc3ccccc23)cc1	Nrf2 inh 16µM
COc1ccc(N2CCN(C(=O)CCCN3C(=O)c4cccc5cccc(c45)C3=O)CC2)cc1	ELG1 repair inh 10µM, Nrf2 inh inconclusive, A549 viability inconclusive
COc1cc(S(=O)(=O)N2CCOCC2)ccc1NC(=O)COC(=O)C12CC3CC(CC(C3)C1)C2	none
Cc1cccc2cc(CN(CCCO)C(=O)Nc3ccccc3Cl)c(=O)[nH]c12	ELG1 repair inh inconclusive
COc1ccc(-c2cc(C(F)F)n3ncc(C(=O)N4CCSCC4)c3n2)cc1	ELG1 repair inh 16µM
Cc1ccc(/C=C2\SC(=S)N(CCCC(=O)Nc3cccnc3)C2=O)cc1	ELG1 repair inh inconclusive, Nrf2 inh 12µM, A549 viability inconclusive
COc1ccc(/C=C/C(=O)c2cc(F)ccc2OC(=O)c2ccc(OC)c(OC)c2)cc1OC	ELG1 repair inh 14.6µM, Nrf2 ARE act inconclusive
CC(=O)Nc1ccc(CN(C)c2c(C)nc3ccc(C(=O)N(C)Cc4ccccc4)cn23)cc1	none (no result: ELG1 repair inh, Nrf2 inh, A549 viability)
COc1ccc2ccccc2c1C(=O)/C=C\c1ccoc1	Nrf2 ARE act 13µM
CCc1cccc(C)c1NC(=O)CSc1nnc(CCCOc2ccc(Cl)cc2Cl)n1C	ELG1 repair inh inconclusive, Nrf2 inh 16µM
O=[N+]([O-])c1cccc(-c2nc(-c3ccccc3)no2)c1	ELG1 repair inh inconclusive, Nrf2 inh inconclusive, Nrf2 ARE act 4µM
O=C(Nc1ccc(Br)cc1)c1cccc(N2C(=O)C3C4CCC(C4)C3C2=O)c1 (stereo not drawn)	ELG1 repair inh 16µM, Nrf2 inh inconclusive
O=C(C[C@H]1C/C=C\CC[C@H](Cc2ccc(F)cc2)C(=O)O[C@H](c2ccccc2)CNC1=O)N[C@H](CO)Cc1ccccc1	ELG1 repair inh 10µM, A549 viability inconclusive
C=CCNc1ncnc2c1ncn2[C@H]1CN(Cc2ccco2)C[C@@H](CO)O1	none (no result: ELG1 repair inh, Nrf2 inh, A549 viability)
C=C1C(=O)[C@@]23[C@H](O)C[C@@H]4C(C)(C)CC[C@H](O)[C@@]4(C)[C@@H]2CC[C@@H]1[C@H]3O	ELG1 repair inh 6.51µM, Nrf2 inh 18.4µM, A549 viability inconclusive
Cc1ccc(-c2nc(-c3cccnc3)sc2CC(=O)Nc2ccc3nc(C)sc3c2)cc1	ELG1 repair inh 18µM, Nrf2 inh inconclusive
O=C(Nc1ccc(F)cc1)c1cccc(N2C(=O)C3C4C=CC(C4)C3C2=O)c1 (stereo not drawn)	none
Cc1noc(C)c1CSCC(=O)N1CCN(c2ccc([N+](=O)[O-])cc2)CC1	ELG1 repair inh 20.6µM, Nrf2 inh 20.6µM, A549 viability inconclusive
CN(C)c1nc(SCCOC(=O)c2ccccc2)nc(N(C)C)n1	none
COc1cccc(C(NC(C)=O)c2nc(-c3ccoc3)cs2)c1 (stereo not drawn)	none (no result: ELG1 repair inh, Nrf2 inh, A549 viability)
Cc1ccc(NC(=O)CSc2ncccn2)cc1S(=O)(=O)N1CCOCC1	ELG1 repair inh inconclusive
COc1cc2ccccc2cc1C(=O)OCC(=O)N1CCOCC1	none
Cc1cccc(C)c1NC(=O)CN(C)C(=O)C1=COCCO1	none
COc1cc(OC)c(-c2nn3c(-c4cc(C)[nH]n4)nnc3s2)cc1OC	Nrf2 inh inconclusive (no result: ELG1 repair inh, Nrf2 ARE act)
COc1ccc(CNC(=O)c2c(N)n(CCCN3CCOCC3)c3nc4ccccc4nc23)cc1	ELG1 repair inh 20.6µM, Nrf2 inh 16.4µM (no result: A549 viability)
O=C(O)c1ccc(COc2ccccc2/C=C2\NC(=O)N(Cc3ccccc3)C2=O)cc1	none
O=C(OCC#CCSc1nnc(-c2cccc3ccccc23)o1)c1cc2ccccc2s1	none (no result: ELG1 repair inh, Nrf2 ARE act)
O=C(CCN1C(=O)/C(=C/c2ccccc2Cl)SC1=S)NC1C=CS(=O)(=O)C1 (stereo not drawn)	none
Cc1sc(NC(=O)CN2CCCC2)nc1-c1ccc2c(c1)CCN2C(=O)c1cccc(F)c1	ELG1 repair inh inconclusive, Nrf2 inh 23.1µM, A549 viability inconclusive
COc1cc(-c2nnc3sc(C4CCCCC4)nn23)cc(OC)c1OC	ELG1 repair inh inconclusive, Nrf2 inh 13µM
CCOC(=O)CSc1nc2cc3c(cc2c(=O)n1CCCCCC(=O)NCc1ccc(OC)cc1)OCO3	none (no result: ELG1 repair inh, Nrf2 inh)
Cc1ccc2c(=O)n3c(nc2c1)C(Cc1ccccc1)NC(=O)c1ccc(Cl)cc1-3 (stereo not drawn)	none (no result: Nrf2 inh, Nrf2 ARE act, A549 viability)
O=C(C[n+]1cccc2ccccc21)c1ccc([N+](=O)[O-])cc1	ELG1 repair inh 20.6µM, Nrf2 inh inconclusive, A549 viability inconclusive
O=C(O)/C(=C\c1ccc(Cl)c([N+](=O)[O-])c1)c1ccc(S(=O)(=O)N2CCCC2)s1	none
CC(C)(C)CC(=O)N1CCC(c2nc3c(nnn3Cc3c(F)cccc3Cl)c(=O)[nH]2)CC1	ELG1 repair inh 16µM
O=C(COC(=O)c1ccc(F)cc1F)Nc1ccc(S(=O)(=O)N2CCOCC2)cc1	none (no result: ELG1 repair inh, Nrf2 inh, A549 viability)
COc1cccc(NC(=O)C(CCSC)NC(=O)C2CCC(C)CC2)c1 (stereo not drawn)	none (no result: ELG1 repair inh)
COc1ccc(CNC(=O)c2nc(S(=O)(=O)Cc3ccccc3)ncc2Cl)cc1	ELG1 repair inh inconclusive, Nrf2 inh 18.4µM, A549 viability inconclusive
CCCn1c(N)c(C(=O)CSc2nnc(Cc3cccs3)n2C2CC2)c(=O)n(C)c1=O	ELG1 repair inh 11µM, Nrf2 inh 12µM
Cc1ccc(-c2c(C(=O)N3CCN(c4cccc(C)c4C)CC3)oc(=O)c3ccccc23)cc1	none (no result: ELG1 repair inh)
Cc1cccc2cc(CN(CCCO)C(=O)Nc3cccc(Cl)c3)c(=O)[nH]c12	ELG1 repair inh 13µM
COc1ccc2c(c1)CC(C(=O)NCCCN1CCN(c3cccc(Cl)c3)CC1)CO2 (stereo not drawn)	none (no result: ELG1 repair inh, Nrf2 inh)
COc1ccc(CCC(=O)N2CCN(c3cccc(C)c3C)CC2)cc1	none
Cc1ccc(S(=O)(=O)CC(CN2CCOCC2)N2CCOCC2)cc1 (stereo not drawn)	none
CCCCNC(=O)C1CCN(c2nc3ccc(C)cc3[nH]2)CC1	none (no result: ELG1 repair inh, Nrf2 inh)
O=C(Nc1ccc(S(=O)(=O)NC2=NCCCCC2)cc1)c1ccc(Cl)cc1Cl	Nrf2 inh 16.4µM
COCC(=O)N(Cc1nc2sc(C)c(C)c2c(=O)[nH]1)C1CCCCC1	none
Cc1ccc(CNC(=O)C2CCN(c3nc4ccc(C)cc4[nH]3)CC2)cc1	none (no result: ELG1 repair inh, Nrf2 inh)
c1ccc(CNc2nc(-c3ccccc3)nc3ccccc23)cc1	Nrf2 inh inconclusive
COc1ccc(OC)c(NC(=O)c2ccc(-c3nc(CSc4ccccc4)c(C)o3)cc2)c1	Nrf2 inh inconclusive (no result: ELG1 repair inh)
CCN(CC)C(=O)c1nn(-c2ccccc2)c2c1C1CCC2(C)C1(C)C (stereo not drawn)	Nrf2 inh 16.4µM
COc1cccc(/C=C/C(=O)OCC(=O)c2ccc(Br)cc2)c1	none (no result: ELG1 repair inh, Nrf2 inh, A549 viability)
Cc1ccccc1-c1nc(CS(=O)(=O)CC(=O)NCc2ccccc2)c(C)o1	ELG1 repair inh inconclusive
CCCCn1nc(NC(=O)c2cccs2)c2cc3cc(OC)ccc3nc21	ELG1 repair inh inconclusive (no result: Nrf2 inh)
COc1ccc(S(=O)(=O)N2CCCCC2c2cc(C(=O)Nc3ccc(OC)cc3C)no2)cc1 (stereo not drawn)	none (no result: ELG1 repair inh, Nrf2 inh, A549 viability)
O=C(NCc1cccs1)c1ccc2c(c1)sc1nc(-c3ccccc3)cn12	none (no result: ELG1 repair inh)
